Test results published in PubChem BioAssay AID1861 (The Scripps Research Institute Molecular Screening Center, 2009).
Out of some 290,000 compounds screened, about 3,100 (1.1%) were called active. Cut-off read from the data, not from the text of the source: active = inhibition above about 16% (passing the limit was not always enough); inactive = the rest. The sample as a whole holds a higher share of actives than the screen did.

molecular target: Neuropeptides B/W receptor type 1 (Homo sapiens) (UniProt P48145); assay: GPR7 receptor antagonists, primary screen, cell-based, fluorescence, single concentration (AID 1861); conditions: GPR7-expressing cells, fluorescence antagonist assay; at 4.4 µM; hits give high values;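 note: cells stimulated with the agonist NPW; 0% = agonist with vehicle and 100% = vehicle without agonist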
Sequence (P48145 whole entry, looked up): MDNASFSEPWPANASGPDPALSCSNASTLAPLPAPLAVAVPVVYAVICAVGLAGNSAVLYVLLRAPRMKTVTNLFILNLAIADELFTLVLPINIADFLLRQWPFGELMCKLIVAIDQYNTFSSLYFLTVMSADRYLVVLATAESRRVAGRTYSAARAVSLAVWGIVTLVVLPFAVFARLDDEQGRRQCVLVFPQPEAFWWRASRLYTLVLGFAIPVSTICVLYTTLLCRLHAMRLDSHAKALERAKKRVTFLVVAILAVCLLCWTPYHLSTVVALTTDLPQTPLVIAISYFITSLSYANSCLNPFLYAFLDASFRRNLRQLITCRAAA

Row | Structure (SMILES) | inhibition
1 | COc1ccc(C2CC(c3ccc(C)cc3)Nc3ncnn32)cc1 (stereo not given) | 3.36% (inactive)
2 | CCN(CC)S(=O)(=O)c1ccc(N2CCN(C)CC2)c(NC(=O)Nc2ccccc2F)c1 | 6.45% (inactive)
3 | CCOc1ccc2nc(N(CCCN(C)C)C(=O)c3ccc(C(=O)c4ccccc4)cc3)sc2c1 | 6.16% (inactive)
4 | Cc1cccc(NC(=S)NCCc2ccc(Cl)cc2)c1C | -3.82% (inactive)
5 | COCCN(Cc1cc2cc3c(cc2nc1Cl)OCO3)C(=O)c1cccc(C)c1 | 21.6% (active)
6 | Cn1cc([N+](=O)[O-])c(C(=O)Nc2cnn(Cc3ccc(F)cc3)c2)n1 | -7.64% (inactive)
7 | O=C(COc1ccc(Cl)cc1Cl)NCCCNC(=O)c1cnccn1 | -1.6% (inactive)
8 | Cc1ccc(Nc2nnc(SCC(=O)c3cc4ccccc4o3)s2)cc1C | -6.61% (inactive)
9 | O=C(Nc1cccc(Br)c1)c1ccc2snnc2c1 | 6.67% (inactive)
10 | Cc1cc(=O)oc2c(C)c(OCC(=O)NCCc3ccc(S(N)(=O)=O)cc3)ccc12 | 9.11% (inactive)
11 | CC(C)(C)CC(C)(C)NCC(O)COCCOc1ccc(Br)cc1 (stereo not given) | 36.9% (active)
12 | COC(=O)c1ccc(CN2CCCC(C(=O)Nc3cccc(-n4cnnn4)c3)C2)cc1 (stereo not given) | -3.8% (inactive)
13 | CSc1ccccc1NC(=O)CN(C)CC(=O)Nc1cccc(Br)c1 | 3.51% (inactive)
14 | Cc1cccc(Oc2c([N+](=O)[O-])c(=O)n(C)c3ccccc23)c1 | -3.17% (inactive)
15 | Cc1ccc(S(=O)(=O)N(CC(O)CN2CCCCC2)c2cccc([N+](=O)[O-])c2)cc1 (stereo not given) | -4.51% (inactive)
16 | Cc1cccc(NC(=O)CSc2nnc(-c3ccco3)o2)c1 | 2.82% (inactive)
17 | CCCCN(CCCC)CC(O)Cn1c2ccccc2c(=O)c2ccccc21 (stereo not given) | 4.5% (inactive)
18 | S=C(NCCCc1ccccc1)Nc1ccc(Br)cc1 | -16.1% (inactive)
19 | Cc1cc(-c2n[nH]c(=S)n2/N=C/C(Br)=C/c2ccccc2)n[nH]1 | 4.93% (inactive)
20 | Cc1cc(-c2ccc(S(=O)(=O)N3CCc4ccccc4C3)s2)on1 | 1.59% (inactive)
21 | Cc1nn(Cc2ccccc2)c(Cl)c1C(=O)OC1CCOC1=O (stereo not given) | -6.27% (inactive)
22 | CSc1ccccc1NC(=O)CN(C)CC(=O)Nc1ccc(Cl)cc1[N+](=O)[O-] | 12.5% (inactive)
23 | CC(=O)N(CCCN(C)C)c1nc2ccc(C)cc2s1 | -10.8% (inactive)
24 | Cc1ccc(C)c(SCc2nc3sc(C(=O)O)c(C)c3c(=O)[nH]2)c1 | -16.9% (inactive)
25 | Cn1c(=O)c([N+](=O)[O-])c(Oc2ccccc2)c2ccccc21 | 101% (active)
26 | CCN1C(=NCc2ccc(OC)cc2)N[C@@H](CCc2ccccc2)[C@H](C(=O)NCc2ccc(OC)cc2)[C@H]1C | 14% (inactive)
27 | CCOc1ccc(N/C(N)=N/c2nc(C)c(C)c(=O)[nH]2)cc1 | 6% (inactive)
28 | O=C(Cc1cccs1)NCc1cccc(C(F)(F)F)c1 | 5.08% (inactive)

Row | Structure (SMILES) | inhibition
29 | Cc1cc2c(cc1C)N(Cc1ccccc1)C1=NCCCN12 | 23.7% (active)
30 | CNS(=O)(=O)c1cccc(C(=O)NC2CCCc3ccccc32)c1 (stereo not given) | -8.59% (inactive)
31 | O=C1OC(OC(=O)c2ccccc2Br)C(N2CCOCC2)=C1Cl (stereo not given) | -8.99% (inactive)
32 | Cc1ccc(S(=O)(=O)N2CCC(C)CC2)cc1C(=O)NCc1ccccn1 | -11.1% (inactive)
33 | CCOc1ccc(C(=O)NC(=S)Nc2ccc(N3CCOCC3)c(Cl)c2)cc1[N+](=O)[O-] | 21% (active)
34 | C=C(C)C(=O)Nc1cccc(C(C)=O)c1 | -8.07% (inactive)
35 | O=C(NC1CCCCC1)C1c2ccccc2C(=O)N1Cc1ccco1 (stereo not given) | -11.8% (inactive)
36 | c1ccc(C2CNCc3c2ccc2ccccc32)cc1 (stereo not given) | 38.9% (active)
37 | CC1CN(C(=O)c2cc(COc3c(F)cccc3F)on2)CCN1C (stereo not given) | 5.39% (inactive)
38 | CCOc1ccc(N=C2SC(C(=O)O)CC(=O)N2C)cc1 (stereo not given) | -6.69% (inactive)
39 | O=C1c2ccccc2C(Nc2ccc3c(c2)OCCO3)N1Cc1ccco1 (stereo not given) | 17.6% (active)
40 | CCc1ccc(N(C(=O)c2csnn2)C(C(=O)NC2CCCCC2)c2ccncc2)cc1 (stereo not given) | 22.7% (active)
41 | CC1CN(C(=O)CCC(=O)NC2CCN(Cc3ccccc3)CC2)c2ccccc2O1 (stereo not given) | -0.83% (inactive)
42 | O=C(NCc1nnc(SCC(=O)N2CCCCCC2)o1)c1ccc(F)cc1 | -18.2% (inactive)
43 | CC(=O)Nc1ccc(NC(=O)CSc2nnnn2-c2ccccc2F)cc1 | -7.45% (inactive)
44 | O=C(CN1C(=O)/C(=C\c2ccc(C(F)(F)F)cc2)Sc2ccccc21)NCc1ccco1 | 5.13% (inactive)
45 | Cc1ccc(S(=O)(=O)NCc2ccc(C(=O)NC3CCC(C)CC3)cc2)cc1 (stereo not given) | -11.8% (inactive)
46 | CC(C)CN(C(=O)c1cccc(S(=O)(=O)N2CCCCC2)c1)C1CCS(=O)(=O)C1 (stereo not given) | 3.39% (inactive)
47 | Cc1cccc(NC(=O)c2ccc3nsnc3c2)c1C | 4.08% (inactive)
48 | O=C(Nc1ccc(C2CC2(Cl)Cl)cc1)c1cccc([N+](=O)[O-])c1 (stereo not given) | -6.54% (inactive)
49 | CCN(CC)CCOCCOc1ccc(Cl)c2ccccc12 | 27.1% (active)
50 | N=C1C(c2nc3ccccc3s2)=C(O)CN1NC(=O)c1ccc([N+](=O)[O-])cc1 | 2.09% (inactive)
51 | Cc1cccc2c1N(CC(=O)OC(C)C)C(=O)C2=O | -5.53% (inactive)
52 | C/C(=N\NC(=O)c1cccc([N+](=O)[O-])c1)c1cccnc1 | -13.8% (inactive)
53 | CS(=O)(=O)c1ccc(Cl)c(NC(=O)Nc2ccccc2)c1 | 4.03% (inactive)
54 | Cc1ccc(O)c(NC(=S)NC(=O)COc2ccc(Br)cc2)c1 | 89.1% (active)
55 | CCc1ccccc1N(CC(=O)NCCSCc1ccco1)S(C)(=O)=O | -3.47% (inactive)
